Screens deposited in PubChem BioAssay by National Center for Advancing Translational Sciences (NCATS).
Compounds with a hit are over-represented: about 19% of the library has one in this group of screens.
HT1080NT lethal – kills 2HG-producing HT-1080-NT fibrosarcoma cells | Potency, µM (doses to about 46.1 µM), for inactives: at the highest dose activity, negative = less viability, hits mostly cytotoxic | HT-1080-NT fibrosarcoma viability, CellTiter-Glo ATP luminescence, 48 h | 1.6% of 360,000 active;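 also: NT is the 2HG producing partner of a matched IDH1 knockdown line; 0% = DMSO-treated cells and -100% = media-only wells without cells; nearly all actives have a fitted effect of over 55% in size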
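Toxicity toward the 2HG-producing NT line was scored as %Activity, normalised to DMSO and no-cell wells, from CellTiter-Glo luminescence after 48 hours' treatment.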
TDP1 cell CPT – DT40-hTDP1 cell growth loss with CPT; chicken DT40 Tdp1-/-;hTDP1 cells + 20 nM CPT, ATP luminescence, 48 h; Potency, µM (top dose mostly 46.2 µM), inactives show at the top dose activity change, negative = growth inhibition, most hits filed as inhibitors; 12% of 420,000 active; AID 686979; also: nearly all actives have a fitted effect of over 55% in size
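Chicken DT40 Tdp1-/- cells stably complemented with human TDP1 were seeded at 400 cells/well in medium containing 20 nM camptothecin, exposed to pin-transferred compounds, and grown at 37 °C for at least 48 hr. Viability was read as ATP luminescence.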
KB-3-1 cytotox – KB-3-1 parental cell cytotoxicity; 1.4% of 400,000 active; Potency, µM (top dose mostly 46.1 µM), actives largely listed as cytotoxic; KB-3-1 viability, CellTiter-Glo ATP luminescence, 72 h; also: nearly all actives have a fitted effect of over 60% in size
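Luminescent ATP read-out (CellTiter-Glo) measures survival of drug-naive KB-3-1 cells after 72 h compound exposure at 37 °C. Titration series was screened from lowest to highest concentration, with DMSO vehicle plates as background controls.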
HT1080 IDH1KD tx – toxicity to HT-1080 IDH1 knockdown cells (counter line). 2% of 360,000 active. Potency, µM (highest dose often 46.1 µM), for inactives: at the highest dose activity, negative = toxicity, usual class: cytotoxic. HT-1080 IDH1 knockdown viability, ATP luminescence, 48 h;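 also: 0% = DMSO wells and -100% = cell-free medium wells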
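After a 2 h attachment period, IDH1KD HT-1080 cells took pin-transferred compound for 48 h at 37 °C; ATP-based luminescence after 10 min room-temperature reagent incubation reported viability.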
TDP1 cell noCPT – qHTS for Inhibitors of human tyrosyl-DNA phosphodiesterase 1 (TDP1): qHTS in cells in absence of CPT; DT40 Tdp1-/- hTDP1 cells, no CPT, ATP luminescence, 48 h; Potency, µM (top dose mostly 46.2 µM), for the others: at the highest dose activity change, negative = growth inhibition, usual class: inhibitors; 15% of 420,000 active; also: nearly all actives have a fitted effect of over 55% in size
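No-CPT arm: Tdp1-/-;hTDP1 DT40 cells (400/well) plus compounds, incubated ≥48 hr at 37 °C. Readout CellTiter-Glo luminescence.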
KB-V1 cytotox – KB-V1 MDR subline cytotoxicity | KB-V1 MDR cells viability, CellTiter-Glo, 72 h | Potency, µM (highest dose often 46.1 µM), actives largely listed as cytotoxic | 3.4% of 400,000 active; also: nearly all actives have a fitted effect of over 60% in size
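Compound-treated KB-V1 multidrug-resistant cells, 72 h, 37 degrees C; viability by CellTiter-Glo. Fitted qHTS curves give the values.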
Numbers without * were called inactive; i = inactive; u = inconclusive; x = no result shown; [ ] = another dose, or the depositor's remark. Calls follow the shape of the dose curve; as a rule, active = well fitted curve in the direction sought with a large enough effect; inconclusive = small, poorly fitted or top-dose-only effect, or another doubt; inactive = no such curve, though single readings can be large; an effect the other way counts as inactive or inconclusive. Unless noted, % is scaled to controls: 0 for no effect and ±100 for the full control effect; potency is read from the fitted curve at half-maximal effect.

SMILES	HT1080NT lethal	TDP1 cell CPT	KB-3-1 cytotox	HT1080 IDH1KD tx	TDP1 cell noCPT	KB-V1 cytotox
COc1ccc(C2C(=O)N(C3CCCCCC3)CC(=O)N2CCC2=CCCCC2)cc1 (centres undefined)	x	23.1µM*	x	x	14.6µM*	x
Cc1ccc(-c2nnc(Nc3ccccc3)c3ccccc23)cc1S(=O)(=O)N1CCN(C)CC1	x	u	i	x	u	i
CCOC(=O)c1c(C)n(-c2ccccc2)c2ccc(OC(=O)c3cccc(Cl)c3)cc12	x	u	i	x	25.9µM*	i
Cc1ccc(Nc2c(-c3ccccn3)nc3ccc(Br)cn23)cc1	x	9.2µM*	i	x	20.6µM*	u
CCCCOc1ccc(C(=O)NCC(=O)N2CCN(C(=O)c3ccco3)CC2)cc1	7.1%	8.0%	i	0.8%	-3.5%	i
O=S(=O)(c1ccccc1Cl)N1CCCC(c2nc(-c3cccnc3)no2)C1 (centres undefined)	0.1%	-12.2%	i	-0.8%	-22.9%	7.31µM*
O=C(NNc1ccccc1F)c1cccs1	u	-20.0%	x	u	u	x
CC[C@]12c3[nH]c4cc(-c5ccco5)ccc4c3CCN1C(=O)[C@@H](CC(=O)NCCCn1ccnc1)C[C@@H]2C(=O)N1CCN(C(=O)C2CC2)CC1	1.3%	3.1%	u	9.1%	1.2%	i
Cc1cccc(N2CCN(C(=O)CN3C(=O)COc4ccc(S(=O)(=O)N5CCCC5)cc43)CC2)c1C	x	x	i	x	x	i
CN(C)CC[n+]1ccc(C(=O)c2ccccc2)cc1	-1.3%	4.11µM*	i	-19.8%	2.59µM*	i
COC(=O)c1[nH]c2ccc(Br)cc2c1NC(=O)CN1CCN(C2CCCCC2)CC1	23.1µM*	25.9µM*	u	18.4µM*	20.6µM*	u
CCn1cc(S(=O)(=O)c2cccc(C)c2)c(=O)c2cc(F)c(N3CCN(c4ccccc4)CC3)cc21	x	-2.8%	x	x	u	x
Cc1nc2c(OCc3ccc(Cl)cc3)cccn2c1N(C)C(=O)CCC1CCCC1	14.5%	14.6µM*	u	18.2%	23.1µM*	u
O=C(COC(=O)c1cccc(F)c1)NC(=O)NCc1ccccc1	-3.0%	-9.2%	i	-2.3%	16.5%	i
Cc1cccc(N(Cc2ccccc2)C(=O)CSC(C)C(=O)Nc2cc(C)on2)c1 (centres undefined)	0.6%	u	u	-26.3%	18.4µM*	14.6µM*
COC(=O)c1cnc(NCc2ccc(F)cc2)c2ccccc12	x	-29.0%	x	x	u	x
Fc1ccc([C@@H]2Nc3ccccc3[C@@H]3C=CC[C@@H]32)cc1	x	u	i	x	u	i
N#Cc1ccccc1NC(=O)CSc1nc(-c2ccccc2)cc(C(F)(F)F)c1C#N	x	-19.4%	i	x	-13.9%	i
CC1(C(=O)NS(=O)(=O)c2cccc(OC(F)F)c2)CCN1C(=O)Cc1ccsc1 (centres undefined)	u	-18.2%	i	8.4%	-9.9%	i
C/C=C/c1cccc(-c2nc(C(=O)NC3CCCC3)cc3c2[C@@H](CCO)N(S(=O)C(C)(C)C)C3)c1 (some centres undefined)	-12.8%	25.9µM*	i	1.9%	18.4µM*	i
Cc1nn(Cc2ccc([N+](=O)[O-])cc2)c(=O)n1-c1cccc(Cl)c1	-3.0%	0.2%	i	7.0%	-24.4%	u
Cc1ccc(S(=O)(=O)c2nnn(CC(=O)Nc3ccccc3C)c2N)cc1C	x	u	i	x	14.6µM*	i
CCOC(=O)c1cc(-c2ccccc2)sc1NC(=O)C(C)OC(=O)c1cccnc1Cl (centres undefined)	20.4%	23.1µM*	i	23.7%	23.1µM*	i
Cc1ccc(C)c(NC(=O)c2cc(S(=O)(=O)NCCc3ccccc3)ccc2F)c1	x	23.1µM*	i	x	u	u
CC1CCN(S(=O)(=O)N2CCC(C(=O)NCc3cccs3)CC2)CC1	17.7%	-2.8%	i	8.1%	u	18.4µM*
SMILES	HT1080NT lethal	TDP1 cell CPT	KB-3-1 cytotox	HT1080 IDH1KD tx	TDP1 cell noCPT	KB-V1 cytotox
Cc1ccc(-c2nnc(Nc3cccc(O)c3)c3ccccc23)cc1S(=O)(=O)N1CCCCC1	x	18.4µM*	i	x	-102.0%	i
N#C/C(=C\c1coc2ccc(O)cc2c1=O)C(=O)Nc1nc2ccccc2s1	-8.2%	9.2µM*	i	-14.2%	u	i
COc1ccc(NC(=O)C2=C(C)Nc3nc(SCc4ccccc4C)nn3C2c2cc(OC)c(O)c(OC)c2)cc1 (centres undefined)	x	-2.4%	i	x	-0.7%	i
Cc1ccc(CN2CCN(/N=C/c3ccc(C(=O)O)cc3)CC2)c(C)c1	-5.6%	-18.0%	i	-20.9%	-15.9%	i
CCN(CC)C(=S)NC(=O)c1cc(OC)c(OC)c(OC)c1	23.1µM*	0.0%	i	-11.1%	-3.0%	i
Cc1nc(CNC(=O)CC2C(=O)NCCN2Cc2ccoc2)nc2c1CCCC2 (centres undefined)	12.8%	0.1%	i	9.4%	4.3%	i
Cc1cccc2nc(-c3ccccn3)c(Nc3ccccc3)n12	x	4.11µM*	i	x	4.11µM*	6.51µM*
COc1ccc(OC)c2c(C)cc(N3CCCCCC3)nc12	-7.3%	u	i	-22.6%	9.2µM*	u
CCOc1ccc(NC(=O)CSC2=Nc3ccccc3C3=NC(CC(=O)NCc4cccs4)C(=O)N23)cc1 (centres undefined)	x	u	i	x	u	i
CCc1cccc(NC(=O)Cn2c(=O)n(CC3CCC(C(=O)NC)CC3)c(=O)c3sccc32)c1 (centres undefined)	x	u	i	x	u	i
CN(C)CCCNc1nc2cc(-c3cnn(C)c3)sc2c(=O)n1C	2.7%	-26.5%	i	29.1%	-12.0%	i
COc1ccc(/C=N/NC(=S)Nc2cc(S(=O)(=O)N3CCOCC3)ccc2N2CCOCC2)cc1O	20.6µM*	9.2µM*	u	16.4µM*	u	u
CN(Cc1ccccc1)C(=O)c1cc(S(=O)(=O)N2CCOCC2)cn1C	-0.6%	7.1%	i	3.1%	1.6%	i
COc1ccc(S(=O)(=O)N(CC(=O)NCc2ccncc2)c2ccc(C)cc2)cc1Br	-12.9%	-27.6%	i	-6.5%	-21.9%	i
CC1=C(C(=O)N(C(C)C)C(C)C)CC(CC(=O)NCCCCc2ccccc2)C(=O)N1Cc1ccc(C(C)(C)C)cc1 (centres undefined)	u	23.1µM*	u	u	20.6µM*	u
C/C(=N\NC(=O)c1ccn(C)n1)c1ccc(NC(=O)C2CCC2)cc1	0.5%	u	u	-6.6%	2.8%	i
CC(=O)N1c2ccc(S(=O)(=O)N3CCC(C(=O)N4CCN(c5cc(Cl)ccc5C)CC4)CC3)cc2CC1C (centres undefined)	-12.8%	10.3µM*	i	-6.8%	9.2µM*	i
